According to PubChem BioAssay AID504882 (Broad Institute, 2011):
Among all 1,200 compounds or so, about 290 (24%) were called active. About 9% were inconclusive and are not listed. These entries were drawn from the full list. Results with a measured potency or affinity are listed apart. Unmarked numbers belong to inactive results. No rule for the calls is given here.

Test: cytotoxicity in EBV lymphoblastoid cells, dose response, cytotoxicity control, cell-based, plate reader, cherry-picks, set 2 (AID 504882);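 also: 0% = neutral control wells and -100% = positive control wells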
Conditions: EBV lymphoblastoid cells (LCL) viability; series mostly up to 19.5 µM; activity change, negative = cytotoxicity: at the top concentration

Row | SMILES | activity change, negative = cytotoxicity
1 | Cc1cc(C)c2sc(NC(=O)C3CC3)nc2c1 | 2.97%
2 | N#CC1=C(N)OC2=C(C(=O)CCC2)C12C(=O)N1CCCc3cccc2c31 (configuration not stated) | 23.6%
3 | COc1ccc(-c2csc3ncnc(Sc4nnnn4C)c23)cc1 | -16.8%
4 | Clc1ccc(-n2ncc3c(N4CCCC4)ncnc32)cc1 | -0.246%
5 | Cc1ccsc1-c1nc(CSCC(=O)N2CCN(c3ccccc3)CC2)c(C)o1 | -2.87%
6 | COc1cc(NC(=S)N2CCN(CCO)CC2)cc(OC)c1 | 2.13%
7 | COc1ccc2cc(C(N)=O)/c(=N\NC(=O)c3ccccc3)oc2c1 | 16.4%
8 | CCCN1C(=O)C2(SC(NC(C)=O)=NN2C(C)=O)c2cc(C)cc(C)c21 (configuration not stated) | 18.1%
9 | c1ccc(-c2nnc(-c3ccccn3)s2)nc1 | -32.2%
10 | Cc1cc(C)c(OCCn2ccnc2)c(C)c1 | -5.95%
11 | COc1ccc(C=Cc2ccc3ccccc3n2)c(OC)c1 | 3.74%
12 | C[C@@]12C(=O)N(Cc3ccccc3)CC(=O)N1[C@H](/C=C/c1ccccc1)[C@@H]1C(=O)N(c3ccccc3)C(=O)[C@@H]12 | 1.32%
13 | CCOC(=O)N1CCC(n2c(=S)[nH]c3ccccc3c2=O)CC1 | 1.97%
14 | O=C1CC(c2ccccc2)Oc2ccccc21 (configuration not stated) | 9.53%
15 | C[C@@H](C(=O)Nc1ccc2c(c1)OCCO2)n1c(=O)[nH]c2ccccc2c1=O | 12.3%
16 | CCCCOc1ccc2c(c1)/C(=C(\C(Cl)=C(Cl)Cl)[N+](=O)[O-])N2 | 5.83%
17 | Cc1ccc(-n2cc(C(=O)c3ccccc3O)cn2)cc1 | -2.73%
18 | COc1ccc(OC)c(S(=O)(=O)NC(C)CCc2ccccc2)c1 (configuration not stated) | 7.72%
19 | CC(C(=O)N=Nc1c(O)[nH]c2ccccc12)n1cnc2ccccc2c1=O (configuration not stated) | 7.22%
20 | COc1ccc(Cl)cc1NC(=O)CN(C)S(=O)(=O)c1cccs1 | -6.66%
21 | Cc1cc(C)cc(C(=O)NCCC(=O)NCc2cc(=O)n(C)c(=O)n2C)c1 | 12.5%
22 | COc1ccc(S(=O)(=O)N2CCN(CC(=O)Nc3ccc(C)c(F)c3)CC2)cc1 | 19.6%
23 | CCOC(=O)C1CCN(S(=O)(=O)Cc2ccccc2)C1=O (configuration not stated) | 26.9%

Row | SMILES | activity change, negative = cytotoxicity
24 | Cc1cc(C)c(S(=O)(=O)Nc2nnc(CC(C)C)s2)c(C)c1 | 7.94%
25 | CC(=O)c1cc(C(=O)Nc2ccc(C(=O)O)cc2)oc1C | 13.6%
26 | CCSc1nnc(NC(=O)CCn2c(=O)oc3ccccc32)s1 | 12.2%
27 | COC(=O)CCCC[C@@H]1SC[C@@H](NC(=O)OC)[C@@H]1NC(=O)OC | 9.98%
28 | COC(=O)c1ccccc1NC(=O)CSc1nnnn1C | 19.1%
29 | COc1ccc(N2C3=[N+](CC2(C)O)c2ccccc2CC3)cc1 (configuration not stated) | 14.6%
30 | O=S(=O)(NC1c2cccc3cccc(c23)C1Sc1ncccn1)c1ccccc1 (configuration not stated) | 4.11%
31 | COc1ccc(CNC(=O)COC(=O)[C@@H]2CCCN2C(=O)c2cccs2)cc1 | 25%
32 | S=C(NCC1CCCCC1)Nc1ccc(Oc2ccccc2)cc1 | 1.93%
33 | O=C(c1noc2c1CCCC2)N1CCCCC1 | 9.86%
34 | CCOc1ccc(NC(=O)c2cnsn2)cc1 | 8.89%
35 | CCOC(=O)c1cn2nc(N3CCCCC3)ccc2n1 | 0.96%
36 | COC(=O)c1ccc2nc(-c3ccc4c(c3)OCO4)cn2c1 | 4.82%
37 | CCOc1cc(/C=C2/C(=N)N3N=C(CC)SC3=NC2=O)ccc1OC(=O)c1ccco1 | 16.1%
38 | COC(=O)c1ccc(CSc2nc3c(c(=O)n2-c2ccc(C)cc2)SCC3)o1 | 6.1%
39 | COC(=O)CSc1ncnc2c1sc1nc3c(cc12)COC(C)(C)C3 | -11.8%
40 | CCOC(=O)CNC(=O)CSc1nnc(NC(=O)c2ccc(C)cc2)s1 | 27.2%
41 | CC(C)(C)C(=O)Nc1nnc(SCC(=O)Nc2ccc3c(c2)OCO3)s1 | 13.9%
42 | O=C(NCCc1ccccc1)c1ccccc1Cl | 8.88%
43 | CCc1nnc(NC(=O)c2ccc(S(=O)(=O)N3CCOCC3)cc2)s1 | 10.7%
44 | CC(C)N1CCN(c2ccc(OC[C@H]3CO[C@](Cn4cncn4)(c4ccc(Cl)cc4Cl)O3)cc2)CC1 | -3.03%
45 | COc1cccc(/C=N\NC(=O)c2ccc(C)nc2)c1 | 19.6%
46 | Cc1ccnc(N/C=C(/NC(=O)c2ccccc2)C(=O)N/N=C\c2ccc(F)cc2)n1 | 9.12%

Row | SMILES | activity change, negative = cytotoxicity
47 | Cc1ccccc1CC(=O)NCc1cccnc1 | 16.8%
48 | CCOc1cc(Br)cc(/C=N/NC(=O)c2cccnc2)c1O | -28.9%
49 | CC(NC(=O)CNC(=O)OCc1ccccc1)C(=O)N1CC(O)CC1C(=O)OCc1ccccc1 (configuration not stated) | 12.6%
50 | O=C(CN1C(=O)C2C3C=CC(C3)C2C1=O)NCCC1=CCCCC1 (configuration not stated) | 6.89%
51 | COCCn1c(C)cc(C(=O)CSc2nnc3ccccn23)c1C | 11.9%
52 | Cc1cc(C(=O)COC(=O)c2cccc(NS(C)(=O)=O)c2)c(C)n1CC1CCCO1 (configuration not stated) | 17%
53 | CSCCC(NC(=O)c1ccco1)C(=O)OCC(=O)Nc1ncc(Cl)c(C)c1Cl (configuration not stated) | 26.8%
54 | CNC(=O)C1=NCCCc2cc(OC)c(OC)cc21 | 24.7%
55 | Nc1ccc(CCNc2ncnc3c2ncn3[C@@H]2O[C@H](CO)[C@@H](O)[C@H]2O)cc1 | 7.71%
56 | Nc1ccn(C2CCCO2)c(=O)n1 (configuration not stated) | 14.8%
57 | NC(=O)c1ncn([C@@H]2O[C@H](CO)[C@@H](O)[C@H]2O)n1 | 14.5%
58 | CC1(C)CC(=O)C(CC2=C(O)CC(C)(C)CC2=O)=C(O)C1 | 9.73%
59 | CCc1cc(Cl)c(OC)c(C(=O)NC[C@@H]2CCCN2CC)c1O | 2.69%
60 | COc1ccc(NC(=O)CCS(=O)(=O)c2ccc3c(c2)CCN3C(C)=O)cc1 | 8.11%
61 | C=CCn1c(SCc2ccc3nonc3c2)nnc1-c1cccs1 | 18.4%
62 | COc1c(S(=O)(=O)N2CCN(c3ccc(F)cc3)CC2)ccc(Cl)c1Cl | 44.2%
63 | O=C(CCCN1C(=O)/C(=C/c2ccccc2Cl)SC1=S)NNC(=O)c1ccccc1Cl | 6.92%
64 | CN1C(=O)C(CC(=O)NC2CCCCC2)SC1=Nc1ccccc1 (configuration not stated) | 20.7%
65 | CCOc1ccc(-c2nc(CSCC(=O)NCc3ccco3)c(C)o2)cc1 | 0.208%
66 | COc1ccc(/C=C\C(=O)NCc2ccc3c(c2)cc(C)n3C)cc1OC | 7.82%
67 | COc1ccc(-c2csc3ncnc(NCCO)c23)cc1 | 12.6%
68 | CCOC(=O)Cc1csc(N/N=C\c2ccc(N(C)C)cc2)n1 | 3.66%
69 | CCCSc1nc2cc(S(=O)(=O)N3CCOCC3)ccc2n1CC | -0.597%

Row | SMILES | activity change, negative = cytotoxicity
70 | CCc1c(C)nc2cc(-c3ccc(OC)c(OC)c3)nn2c1NCC1CC1 | -40.8%
71 | CCN(CC(=O)NCc1ccc(F)cc1)CC(=O)Nc1cc(S(=O)(=O)N(C)C)ccc1C | 15%
72 | COc1cc(NCCCCCCN)c2ncccc2c1OC | 25.1%
73 | CN(C)/C=C/C(=O)c1ccc2noc(-c3ccccc3)c2c1 | 15%
74 | CCc1ccc(C(=O)COC(=O)c2cccc(N3C(=O)c4c(C)nc5ccccc5c4C3=O)c2)cc1 | 41.6%
75 | O=C(Cn1nc(C(F)(F)F)c2c1CCC2)NC1CCCCC1 | 13.4%
76 | OCc1cc(C(O)CNCCCCCCOCCCCc2ccccc2)ccc1O (configuration not stated) | 18.7%
77 | Cc1cccc(NC(=O)c2cnc3ccccn3c2=O)c1 | 4.87%
78 | Cc1cccc(-n2ncc3c(N4CCOCC4)ncnc32)c1 | -6.17%
79 | CCOCCCn1c(=S)[nH]c2ncccc2c1=O | 2.14%
80 | Cc1ccn2c(c1)nc(=S)n2C(=O)c1ccccc1 | -0.036%
81 | CCC(C)N1C(=O)CCC1C(=O)N1CCN(c2ccc(F)cc2)CC1 (configuration not stated) | 10.4%
82 | CNC(=O)c1[nH]cnc1C(=O)N[C@@H](CCCCNC(=O)OC(C)(C)C)C(=O)OC(C)(C)C | 10.2%
83 | CN(C)c1ccnc2sc(C(N)=O)c(N)c12 | 1.46%
84 | O=C(Nc1ccc(F)c(F)c1)C1CCCCC1 | 0.732%
85 | O=C(C[n+]1ccccc1)N/N=C/c1ccc(O)cc1 | 30.2%
86 | Cc1cc(OCC(=O)Nc2cnn(CCCC(=O)O)c2)ccc1Cl | 21.1%
87 | COC(=O)c1cccc2c1-c1ccccc1/C2=N/O | 5.57%
88 | COc1ccc(S(=O)(=O)N2CCN(CC(=O)Nc3cc(OC)cc(OC)c3)CC2)cc1 | 13%
89 | Cc1cccc(S(=O)(=O)N2CCCc3ccccc32)c1 | 0.222%
90 | COc1ccc(S(=O)(=O)NNC(=O)C2Cc3c(ccc4ccccc34)O2)cc1 (configuration not stated) | 2.34%
91 | Cc1ccc(N2CCCCn3c2nc2c3c(=O)n(CC(=O)O)c(=O)n2C)cc1 | 13.5%
92 | Cc1ccc(N(Cc2cc3ccccc3[nH]c2=O)C(=O)c2ccco2)c(C)c1 | 13.3%

Row | SMILES | activity change, negative = cytotoxicity
93 | COc1ccc(S(=O)(=O)N2CCC(C(=O)NC3CC3)CC2)cc1OC | 11.8%
94 | COc1ccc(-c2cnc(NCc3cc4c(cc3[N+](=O)[O-])OCO4)n2C)cc1 | 7.9%
95 | CNC1(C)[C@H]2CC[C@H](C2)C1(C)C (some centres not stated) | 15.2%
96 | Cc1ccc(S(=O)(=O)N2CCC[C@H]2C(=O)Nc2ccccc2C)cc1 | 2.08%
97 | Cc1ccc(C(=O)CSc2nnnn2C(C)C)c(C)c1 | 4.09%
98 | CN1CCc2cccc3c2C1Cc1ccc(O)c(O)c1-3 (configuration not stated) | 12.1%
99 | O=C(Nc1cc(Cl)ccc1Cl)C1Cc2ccccc2O/C1=N\O (configuration not stated) | 5.33%
100 | CC(NC(=O)CCOc1ccccc1)c1ccccc1 (configuration not stated) | 8.45%
101 | COc1cc2c(CCNC(C)=O)c[nH]c2cc1Cl | 12.4%
102 | COCC(=O)N(C)c1nnc(-c2ccccn2)s1 | 26%
103 | CC1(C)CC(NS(=O)(=O)c2ccc(F)cc2)CC(C)(C)N1 | 26.8%
104 | COc1ccc(C(=O)C(CN2CCOCC2)c2ccccc2)cc1F (configuration not stated) | -82.4%
105 | O=C(CC(c1ccc(F)cc1)c1ccco1)N1CCOCC1 (configuration not stated) | 0.708%
106 | O=C(Cn1cc(CNC(=O)C2CCCCC2)nn1)Nc1cc(C(F)(F)F)ccc1Cl | 9.71%
107 | C=CC[N+](C)(C)C/C(Cl)=C(\Cl)c1ccccc1 | -1.08%
108 | O=C1CCc2cc(OCCCCc3nnnn3C3CCCCC3)ccc2N1 | 10.6%
109 | Cc1nnc(NC(=O)CSc2nnc(Cc3cccn3C)n2CCc2ccccc2)s1 | 45.3%
110 | Cc1nnc(SCc2cnc(-c3ccc(C(C)C)cc3)s2)n1C | 4.92%
111 | COc1ccc(/C=N/N=C/c2ccc(OC)c(OC)c2)cc1OC | 20.2%
112 | COc1cc(/C=C2/SC(=S)N(Cc3ccccc3)C2=O)ccc1OCC(=O)O | 8.06%
